PubChem BioAssay (EPA / NIEHS)
Where “and” joins values, the source holds several entries; their conditions need not be identical. Equal values may be shown once. The source holds several records for some structures; these can differ, active in one and inactive in another. Calls of active or inactive are those of the source. The calls were made as follows: active = hit-call score of the fitted dose curve at least 0.9, where 1 is the maximum; inactive = score below 0.9.

What was measured:
[1] = read-out: Thrombomodulin, THBD (gene 7056); assay: BSK_CASM3C_Thrombomodulin: BioMAP Diversity Plus: CASM3C Assay for Thrombomodulin Biomarker Activity (AID 2283051); conditions: primary human coronary artery smooth muscle cells; actives raise or lower the signal;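 also: thrombomodulin protein level measured by ELISA 24 h after dosing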
[2] = read-out: Tissue Factor, F3 (gene 2152); assay: BSK_CASM3C_TissueFactor: BioMAP Diversity Plus: CASM3C Assay for Tissue Factor Biomarker Activity (AID 2283052); conditions: primary human coronary artery smooth muscle cells; actives raise or lower the signal;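 also: cell surface tissue factor protein level read by ELISA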
[3] = read-out: Interferon-gamma inducible Protein 10 (IP10), CXCL10 (gene 3627); assay: BSK_hDFCGF_IP10: BioMAP Diversity Plus: hDFCGF Assay for Interferon-gamma inducible Protein 10 (IP10) Biomarker Activity (AID 2283053); conditions: primary human foreskin fibroblasts; actives raise or lower the signal
Summary of the method: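 Chemical-treated human skin fibroblasts (primary) were sampled at 24 h for IP-10 by ELISA. Both increases and decreases relative to DMSO were scored.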

[4] = read-out: Urokinase-type plasminogen activator receptor (uPAR), PLAUR (gene 5329); assay: BSK_CASM3C_uPAR: BioMAP Diversity Plus: CASM3C Assay for Urokinase-type plasminogen activator receptor (uPAR) Biomarker Activity (AID 2283054); conditions: primary human coronary artery smooth muscle cells; actives raise or lower the signal;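 also: cell-surface uPAR protein level quantified by ELISA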
[5] = read-out: Vascular cell adhesion molecule 1 (VCAM1), VCAM1 (gene 7412); assay: BSK_CASM3C_VCAM1: BioMAP Diversity Plus: CASM3C Assay for Vascular cell adhesion molecule 1 (VCAM1) Biomarker Activity (AID 2283055); conditions: primary human coronary artery smooth muscle cells; actives raise or lower the signal;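 also: VCAM-1 protein level quantified by ELISA on the cells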
[6] = read-out: Collagen III, COL3A1 (gene 1281); assay: BSK_hDFCGF_CollagenIII: BioMAP Diversity Plus: hDFCGF Assay for Collagen III Biomarker Activity (AID 2283056); conditions: primary human foreskin fibroblasts; actives raise or lower the signal
Summary of the method: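 Cells: human foreskin fibroblasts, primary. Dosing followed by 24 h incubation, then ELISA for collagen III. Both increases and decreases scored relative to DMSO.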

[7] = read-out: Epidermal growth factor receptor (EGFR), EGFR (gene 1956); assay: BSK_hDFCGF_EGFR: BioMAP Diversity Plus: hDFCGF Assay for Epidermal growth factor receptor (EGFR) Biomarker Activity (AID 2283057); conditions: primary human foreskin fibroblasts; actives raise or lower the signal
Summary of the method: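 Cell-based multiplexed assay in primary human foreskin fibroblasts. EGFR is read by ELISA 24 h after treatment and compared with DMSO controls.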

[8] = read-out: Interleukin-8 (IL8), CXCL8 (gene 3576); assay: BSK_hDFCGF_IL8: BioMAP Diversity Plus: hDFCGF Assay for Interleukin-8 (IL8) Biomarker Activity (AID 2283058); conditions: primary human foreskin fibroblasts; actives raise or lower the signal
Summary of the method: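 IL-8 levels from compound-treated primary human fibroblasts were read by ELISA at 24 h, with DMSO serving as baseline for bidirectional fitting.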

[9] = BSK_hDFCGF_Proliferation: Cell Proliferation Assessment in the BioMAP Diversity Plus: hDFCGF Assay (AID 2283059); conditions: primary human foreskin fibroblasts;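 also: curves fitted for both rise and fall of signal versus DMSO baseline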
Summary of the method: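 This proliferation readout used SRB total-protein staining of human foreskin fibroblasts […], normalized to DMSO with bidirectional curve fitting.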

[10] = read-out: Macrophage colony-stimulating factor (MCSF), CSF1 (gene 1435); assay: BSK_hDFCGF_MCSF: BioMAP Diversity Plus: hDFCGF Assay for Macrophage colony-stimulating factor (MCSF) Biomarker Activity (AID 2283060); conditions: primary human foreskin fibroblasts; actives raise or lower the signal
Summary of the method: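 M-CSF levels, determined by ELISA, are taken at 24 h after dosing human skin fibroblasts. Responses in either direction are fitted with DMSO serving as the baseline.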

[11] = read-out: Monokine induced gamma interferon (MIG), CXCL9 (gene 4283); assay: BSK_hDFCGF_MIG: BioMAP Diversity Plus: hDFCGF Assay for Monokine induced gamma interferon (MIG) Biomarker Activity (AID 2283063); conditions: primary human foreskin fibroblasts; actives raise or lower the signal
Summary of the method: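 MIG signal, determined by ELISA, reflects 24 h chemical exposure of human skin primary fibroblasts. DMSO serves as negative control and baseline.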

[12] = read-out: Matrix Metallopeptidase 1 (MMP1), MMP1 (gene 4312); assay: BSK_hDFCGF_MMP1: BioMAP Diversity Plus: hDFCGF Assay for Matrix Metallopeptidase 1 (MMP1) Biomarker Activity (AID 2283064); conditions: primary human foreskin fibroblasts; actives raise or lower the signal
Summary of the method: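 MMP1 levels quantified by ELISA 24 h after dosing human dermal fibroblast cultures, with parallel SRB total-protein staining for overt cytotoxicity. Data fitted in both directions against DMSO baseline.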

[13] = read-out: Vascular cell adhesion molecule 1 (VCAM1), VCAM1 (gene 7412); assay: BSK_hDFCGF_VCAM1: BioMAP Diversity Plus: hDFCGF Assay for Vascular cell adhesion molecule 1 (VCAM1) Biomarker Activity (AID 2283065); conditions: primary human foreskin fibroblasts; actives raise or lower the signal;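 as to AC50: VCAM-1 protein level quantified by ELISA after 24 h chemical exposure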
Summary of the method: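 Cells are dosed, cultured for 24 h, then VCAM-1 is quantified by ELISA; signal increases and decreases are both fitted relative to DMSO.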

[14] = read-out: Plasminogen activator inhibitor-1 (PAI1), SERPINE1 (gene 5054); assay: BSK_hDFCGF_PAI1: BioMAP Diversity Plus: hDFCGF Assay for Plasminogen activator inhibitor-1 (PAI1) Biomarker Activity (AID 2283066); conditions: primary human foreskin fibroblasts; actives raise or lower the signal
Summary of the method: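 Human skin fibroblast cultures receive chemical for 24 h before PAI-1 is measured by ELISA; signal changes are fitted bidirectionally against DMSO-treated wells.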

[15] = read-out: Intercellular Adhesion Molecule 1 (ICAM1), ICAM1 (gene 3383); assay: BSK_KF3CT_ICAM1: BioMAP Diversity Plus: KF3CT Assay for Intercellular Adhesion Molecule 1 (ICAM1) Biomarker Activity (AID 2283067); conditions: primary human keratinocytes with fibroblasts; actives raise or lower the signal
Summary of the method: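 Dose the keratinocyte/fibroblast co-culture, wait 24 h, measure ICAM-1 by ELISA, then fit increases or decreases against DMSO. Cytotoxicity is checked in parallel cultures by SRB total-protein staining.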

[16] = read-out: Interferon-gamma inducible Protein 10 (IP10), CXCL10 (gene 3627); assay: BSK_KF3CT_IP10: BioMAP Diversity Plus: KF3CT Assay for Interferon-gamma inducible Protein 10 (IP10) Biomarker Activity (AID 2283068); conditions: primary human keratinocytes with fibroblasts; actives raise or lower the signal
Summary of the method: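 Signal is secreted/surface IP-10 by ELISA in a human primary skin co-culture of keratinocytes and foreskin fibroblasts, taken 24 h post-dosing; DMSO served as negative control.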

[17] = BSK_KF3CT_SRB: Viability Assessment in the BioMAP Diversity Plus: KF3CT Assay (AID 2283069); conditions: primary human keratinocytes with fibroblasts;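 also: total protein by sulforhodamine B staining as a cytotoxicity measure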
Summary of the method: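 Cytotoxicity was gauged by SRB staining (0.1% SRB, 10% TCA fixation, 560 nm) of parallel cultures at 24 h. The cells were primary human skin keratinocytes co-cultured with fibroblasts, and activity was fitted in both directions against DMSO.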

[18] = read-out: Interleukin-1 alpha (IL1a), IL1A (gene 3552); assay: BSK_KF3CT_IL1a: BioMAP Diversity Plus: KF3CT Assay for Interleukin-1 alpha (IL1a) Biomarker Activity (AID 2283070); conditions: primary human keratinocytes with fibroblasts; actives raise or lower the signal
Summary of the method: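 IL-1a was detected by ELISA 24 h after chemical treatment of a co-culture of human skin keratinocytes and foreskin fibroblasts. Gain or loss of signal was fitted against the DMSO baseline.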

[19] = read-out: TIMP metallopeptidase inhibitor 1 (TIMP1), TIMP1 (gene 7076); assay: BSK_hDFCGF_TIMP1: BioMAP Diversity Plus: hDFCGF Assay for TIMP metallopeptidase inhibitor 1 (TIMP1) Biomarker Activity (AID 2283062); conditions: primary human foreskin fibroblasts; actives raise or lower the signal
Summary of the method: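 Fibroblasts from human foreskin are treated with test chemical and harvested at 24 h. TIMP-1 is quantified by ELISA, and gain or loss of signal is scored against DMSO.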

[20] = BSK_hDFCGF_SRB: Viability Assessment in the BioMAP Diversity Plus: hDFCGF Assay (AID 2283061); conditions: primary human foreskin fibroblasts;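 also: cells exposed to compound for 24 h before the read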
Summary of the method: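 Cells were dosed with test chemical, cultured 24 h, fixed with 10% TCA, then stained with 0.1% SRB and read at 560 nm. The fibroblasts were human foreskin primary cells, and DMSO served as baseline.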

Measured: AC50

C[C@H]1C[C@@H]2[C@H]([C@@H](O)C[C@@]3(C)[C@H]2CC[C@]3(O)C(=O)CO)[C@@]2(C)C=CC(=O)C=C12
active: [4] 1.2 µM | [5] 860 nM and 150 nM | [12] 150 nM and 626 nM | [14] 0.15 µM
inactive: [1] | [2] | [3] | [4] | [6] | [7] | [8] | [9] | [10] | [11] | [13] | [14] | [15] | [16] | [17] | [18]

CC(=O)[C@H]1CC[C@H]2[C@@H]3CC=C4C[C@@H](O)CC[C@]4(C)[C@H]3CC[C@]12C
active: [5] 9.48 µM | [6] 5.69 µM
inactive: [1] | [2] | [3] | [4] | [5] | [6] | [7] | [8] | [9] | [10] | [11] | [12] | [13] | [14] | [15] | [16] | [17] | [18]

COc1cc(C=O)ccc1OC(=O)C(C)C
active: [4] 5.27 µM
inactive: [1] | [2] | [3] | [4] | [5] | [6] | [7] | [8] | [9] | [10] | [11] | [12] | [13] | [14] | [15] | [16] | [17] | [18]

CC(C)(COC(=O)c1ccccc1)COC(=O)c1ccccc1
inactive: [1] | [2] | [3] | [4] | [5] | [7] | [8] | [11] | [12] | [15] | [16] | [17] | [18]
active: [6] 16.7 µM | [9] 32.1 µM | [10] 20 µM | [19] 34.3 µM | [13] 16.1 µM | [14] 32.9 µM

CC[Si](OC(C)=O)(OC(C)=O)OC(C)=O
active: [6] 5.47 µM | [9] 16.1 µM
inactive: [1] | [2] | [3] | [4] | [5] | [6] | [7] | [8] | [9] | [10] | [11] | [12] | [13] | [14] | [15] | [16] | [17] | [18]

N#Cc1ccc(CC(=NNC(=O)Nc2ccc(OC(F)(F)F)cc2)c2cccc(C(F)(F)F)c2)cc1
inactive: [1] | [2] | [3] | [4] | [5] | [6] | [7] | [8] | [9] | [10] | [20] | [11] | [12] | [13] | [14] | [15] | [16] | [17] | [18]

OC[C@H]1O[C@H](O[C@]2(CCl)O[C@H](CCl)[C@@H](O)[C@@H]2O)[C@H](O)[C@@H](O)[C@H]1Cl
inactive: [1] | [2] | [3] | [4] | [5] | [6] | [7] | [8] | [9] | [10] | [19] | [11] | [12] | [13] | [14] | [15] | [16] | [17] | [18]

CCCCC/C=C/C=C/C=O
active: [2] 30.8 µM | [3] 14.5 µM | [4] 32.9 µM | [5] 20 µM | [6] 10.8 µM | [8] 30.1 µM | [9] 4.99 µM | [10] 10.7 µM | [11] 25.1 µM | [12] 20 µM | [13] 6.87 µM | [14] 8.82 µM | [15] 29.3 µM | [16] 29.4 µM | [17] 32.6 µM | [18] 29.5 µM
inactive: [1] | [7]

O=C1CCCCCCCCCCCCCCO1
active: [1] 27.8 µM | [2] 28.7 µM | [4] 31.9 µM | [5] 28 µM | [6] 11.4 µM | [9] 2.99 µM | [10] 9.4 µM | [14] 20 µM | [15] 17.9 µM
inactive: [3] | [7] | [8] | [19] | [11] | [12] | [13] | [16] | [17] | [18]

CC(C)c1ccc(C(C)C)cc1
active: [2] 35.5 µM | [4] 20 µM | [5] 32.6 µM | [9] 33.4 µM | [20] 36.1 µM | [14] 36.2 µM
inactive: [1] | [3] | [6] | [7] | [8] | [10] | [11] | [12] | [13] | [15] | [16] | [17] | [18]

Nc1cc([N+](=O)[O-])ccc1O
active: [1] 20 µM | [9] 20 µM and 10.8 µM | [11] 1.88 µM
inactive: [1] | [2] | [3] | [4] | [5] | [6] | [7] | [8] | [10] | [11] | [12] | [13] | [14] | [15] | [16] | [17] | [18]

O=[N+]([O-])c1cc(C(F)(F)F)ccc1Cl
active: [9] 0.0171 µM
inactive: [1] | [2] | [3] | [4] | [5] | [6] | [7] | [8] | [10] | [19] | [11] | [12] | [13] | [14] | [15] | [16] | [17] | [18]
